# SMARCA2 activ – SMARCA2 function activation, primary screen. MG213 cells, MMTV-luciferase reporter, dexamethasone, overnight. activation, % at 9.1 µM. 370,000 tested, 1% active; in the data active = activation above about 7.8%;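 note: 0% = vehicle wells and 100% = reference activator wells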
# hcDAF12 agonist – activators of H. contortus DAF-12 nuclear receptor | HEK293 hcDAF-12 lit1-tk-luc reporter, luminescence; 0% DMSO, 100% Δ7-dafachronic acid | activation, % at 6.8 µM | 370,000 tested, 1.4% active | AID 652067;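 active = activation above the mean of all tested compounds plus 3 SD, cut at about 5.5% in these data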;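 note: 100% = response to 3 µM Δ7-dafachronic acid high control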
# DAX1 inh – inhibitors of DAX1 repression of SF-1 activated StAR promoter; inhibition, % at 6.8 µM; 370,000 tested, 1.1% active; HEK293T StAR-luciferase reporter, SF-1/DAX-1 repression relief;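 active = inhibition above the mean over all tested compounds plus 3 SD, cut at about 3.6% in these data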;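 note: 0% = DAX-1 cells with DMSO and 100% = cells lacking DAX-1 with DMSO; higher inhibition means more luminescence from relief of DAX-1 repression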
# ssDAF12 agonist – activates DAF-12 receptor from parasite S. stercoralis | AID 652126 | HEK293 ssDAF-12/GRIP1 lit1-tk-luc reporter, luminescence; % of 3 µM dafachronic acid response | activation, % at 6.8 µM | 370,000 tested, 1% active;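 active = activation above the mean over all tested compounds plus 3 SD, cut at about 0.9% in these data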;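 note: 0% = DMSO-only wells and 100% = 3 µM delta7-dafachronic acid wells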
# hgDAF12 agonist – agonists of H. glycines DAF-12 nuclear receptor; HEK293 GAL4-hgDAF12 UAS-luciferase reporter, agonist luminescence; normalized to butyrate control; activation, % at 6.8 µM; 370,000 tested, 1.8% active;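 active = activation above a cutoff set at the mean of all screened compounds plus 3 SD, cut at about 10% in these data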;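 note: 0% = DMSO wells and 100% = sodium butyrate wells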
# DAX1 inh confirm – NR0B1 (human) inhibition, confirmation. 2,400 tested, 87% active. shares compounds with DAX1 inh. HEK293T StAR-promoter luciferase reporter, SF-1/DAX-1 repression. inhibition, % at 6.8 µM;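 active = inhibition above the average of every tested compound plus 3 SD, cut at about 3.8% in these data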;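 note: 0% = DAX-1 cells with DMSO and 100% = no DAX-1 control cells with DMSO; active compounds raise luminescence by relieving repression of the StAR reporter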
# Target sequence (P51843 whole entry, looked up): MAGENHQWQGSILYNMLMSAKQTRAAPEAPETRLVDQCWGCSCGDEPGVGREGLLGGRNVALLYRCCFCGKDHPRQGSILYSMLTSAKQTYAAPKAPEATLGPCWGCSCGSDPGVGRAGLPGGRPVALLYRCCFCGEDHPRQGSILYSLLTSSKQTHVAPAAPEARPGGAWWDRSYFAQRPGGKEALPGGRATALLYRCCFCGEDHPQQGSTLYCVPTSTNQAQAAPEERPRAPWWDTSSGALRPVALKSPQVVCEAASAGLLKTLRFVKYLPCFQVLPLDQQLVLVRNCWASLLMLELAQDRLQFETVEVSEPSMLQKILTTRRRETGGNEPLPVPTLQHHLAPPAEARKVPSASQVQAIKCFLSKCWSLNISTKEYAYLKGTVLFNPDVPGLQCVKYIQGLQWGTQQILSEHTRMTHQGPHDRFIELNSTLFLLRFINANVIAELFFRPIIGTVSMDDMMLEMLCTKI
# SF1 mutant ctr – nonselective inhibitor or artifact in SF-1 mutant DAX1 counter-screen | 2,400 tested, 78% active | HEK293 StAR-luciferase, SF-1 AF2 mutant, luminescence | inhibition, % at 6.8 µM | shares compounds with DAX1 inh;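 active = inhibition above the mean of all tested compounds plus 3 SD, cut at about 3% in these data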;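 note: 0% = DAX-1 transfected cells with DMSO and 100% = cells without DAX-1 with DMSO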
# Starred values were filed as active, the others as inactive; nt = not tested or not shown. Shown are actives, neighbours in structure and some others; about 4.2% of the full set was active somewhere.
SMILES,SMARCA2 activ,hcDAF12 agonist,DAX1 inh,ssDAF12 agonist,hgDAF12 agonist,DAX1 inh confirm,SF1 mutant ctr
COc1cccc([C@H]2NC(=O)C/C=C/[C@@H](C)[C@@H](c3cccc(OC)c3)NC(=O)C/C=C/[C@H]2C)c1,-2,-2,-1,-2,0,nt,nt
c1ccc(Cn2cc(CCOCc3ccccn3)c3ccccc32)cc1,5,2,4.9*,0.9*,9,2,2
CCC(C)(C)C1CCC(=NNC(=O)c2ccoc2C)CC1 (stereo unspecified),11*,3,4.7*,0,18*,2,3.1*
O=C(OC12CCCN(C1)/C(=C/c1ccccc1)C2)c1cccc(F)c1 (stereo unspecified),4,-2,1,-1,-2,nt,nt
O=C(NC1CCCCC1)C(c1ccc(-c2ccccc2)cc1)n1c(=O)c(-c2ccco2)nc2ccccc21 (stereo unspecified),2,1,4.8*,0,4,-1,-1
C[C@@H]1CN([C@H](C)CO)C(=O)CCCn2cc(nn2)CO[C@H]1CN(C)S(=O)(=O)c1cn(C)cn1,3,1,1,0,0,nt,nt
O=S(=O)(Nc1cccc(-c2ccc(N3CCCCCC3)nn2)c1)c1ccc(F)cc1,2,4,5.7*,0,4,2,3
COc1ccc(S(=O)(=O)Nc2c(C(=O)O)[nH]c3ccccc23)cc1,-2,5,0,0,2,nt,nt
CC/C(=N/Nc1ccccc1)c1cnnc(-c2ccccc2)n1,4,1,1,-1,2,nt,nt
CN1C(=O)CSc2ccc(NC(=O)N3CCc4ccccc43)cc21,5,3,5.9*,0,9,6.3*,2
COC(=O)[C@]12C[C@H](CC(=O)NCCC(C)C)C(=O)N(Cc3cccc4ccccc34)C1=C[C@H](C(C)(C)C)O[C@@H]2C,-4,0,0,-2,3,nt,nt
CCCN1CCN(C(=O)c2cc3c(s2)-c2ccccc2OC3)CC1,2,4,5.4*,0,5,9.9*,5.2*
COc1ccccc1C=Cc1ccnc2ccccc12,-1,1,1,-1,1,nt,nt
CCCCOCCCNC(=O)C[C@H]1C[C@@]2(C(=O)OC)C(=C[C@H](COCc3ccccc3)O[C@@H]2C)N(CCc2ccc(OC)c(OC)c2)C1=O,-2,-4,0,-2,-3,nt,nt
C/C(=N\NC(=O)c1ccc(Cl)cc1)c1ccccn1,2,0,1,-1,-1,nt,nt
NC(=O)C1CCCN(C(=O)c2ccc(-c3cccc(Cl)c3Cl)o2)C1 (stereo unspecified),0,3,5.6*,0,10,9.2*,4.8*
O=C(Nn1cnc2ccccc2c1=O)c1ccccc1Cl,1,0,1,-1,2,nt,nt
O=C(NC(=S)NN1CCOCC1)c1cc(Br)ccc1Cl,-3,1,5.2*,-1,0,0,0
Cc1ccc(-c2nc3ccc(Cl)cn3c2CC2CCCCC2)cc1,3,7.1*,4.8*,0,13*,8.5*,5.5*
Cc1ccc([C@@H]2C[C@H]3[C@@H](CN2S(=O)(=O)c2ccc(Cl)cc2)C(=O)C[C@@H](c2cccc4ccccc24)N3S(=O)(=O)c2ccc(C)cc2)cc1,-5,-2,-1,-1,-2,nt,nt
O=C1c2ccccc2C(=O)N1CCOc1ccccc1Br,4,1,4.8*,1,6,4.3*,1
O=C(NCc1ccccc1)[C@@H]1CCCN1C(=O)[C@H]1CCCN1C(=O)c1ccccc1C(F)(F)F,1,1,0,-1,-2,nt,nt
Cc1ccc2nc(N(CCCN(C)C)C(=O)c3ccc4ncsc4c3)sc2c1,3,3,6.4*,-1,7,11*,7.8*
CSc1ccc(/C=C/C(=O)NC(=O)c2ccccc2O)cc1,1,4,4.9*,0,13*,8.8*,5.8*
Cc1cccc(CN2CCCC(C(=O)Nc3ccc(-c4cscn4)cc3)C2)c1 (stereo unspecified),-2,-3,4.6*,-1,2,3,-1
CCOc1ccc(NC(=O)N(C2CCCCC2)C(C)c2cccnc2)cc1 (stereo unspecified),-1,-3,-1,-2,-1,nt,nt
CN(C)c1ccc(-c2ccnc3c2CC(C)(C(=O)NCCc2ccccc2)O3)cc1 (stereo unspecified),-1,-1,0,-1,2,nt,nt
Cc1ccc2nc(-c3cccc(Br)c3)c(CC3CCCCC3)n2c1,0,5,6.4*,0,13*,5.1*,5.6*
Cn1c(=O)c2cc(S(=O)(=O)NC(C(=O)NCc3cccnc3)c3ccccc3)ccc2n(C)c1=O (stereo unspecified),5,-2,0,0,1,nt,nt
